SMILES strings stand for the structures. About 1,400 (1.3%) of roughly 110,000 compounds were called active. Only a selection was taken, and actives are over-represented in it overall. Unmarked numbers belong to inactive results.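 How the source made its calls: active means Z score or B-score, a plate-position-corrected score, falls beyond the plate's 99.7% confidence bounds, in either direction; inactive means both scores lie inside the 99.7% bounds.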

Chain of Sodium-dependent dopamine transporter (Homo sapiens) (Q01959 whole entry, looked up): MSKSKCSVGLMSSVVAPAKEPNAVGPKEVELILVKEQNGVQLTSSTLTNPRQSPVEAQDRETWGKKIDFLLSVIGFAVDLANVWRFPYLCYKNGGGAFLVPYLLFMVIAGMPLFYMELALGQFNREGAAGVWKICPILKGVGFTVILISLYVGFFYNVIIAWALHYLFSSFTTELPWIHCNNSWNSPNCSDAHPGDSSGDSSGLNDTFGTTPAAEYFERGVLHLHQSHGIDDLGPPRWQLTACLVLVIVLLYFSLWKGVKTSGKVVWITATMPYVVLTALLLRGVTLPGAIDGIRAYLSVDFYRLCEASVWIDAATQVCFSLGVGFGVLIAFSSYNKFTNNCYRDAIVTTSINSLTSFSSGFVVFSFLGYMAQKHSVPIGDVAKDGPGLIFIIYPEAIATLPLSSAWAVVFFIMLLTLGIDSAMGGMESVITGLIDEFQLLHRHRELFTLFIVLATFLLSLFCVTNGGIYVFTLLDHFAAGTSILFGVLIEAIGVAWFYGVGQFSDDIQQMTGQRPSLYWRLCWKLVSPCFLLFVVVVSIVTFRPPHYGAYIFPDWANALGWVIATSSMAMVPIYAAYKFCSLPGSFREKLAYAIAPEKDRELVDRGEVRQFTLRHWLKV

This experiment has as its target Sodium-dependent dopamine transporter (Homo sapiens) (UniProt Q01959). The experiment is described as follows: changed hDAT dopamine uptake under cocaine IC80, either direction, primary screen, cocaine antagonist project, cell-based, LLC-PK1 hDAT, [14C]-dopamine uptake, MLSMR (AID 449768).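 Further: scored against the spread of the other compound wells on the same plate.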 The conditions noted are these: LLC-PK1 hDAT cells, [14C]-dopamine uptake with cocaine IC80; at 10 µM; actives deviate in either direction.
As to `COc1ccccc1CN1CCN(C(=O)Cc2ccccc2)CC1`, the B-score is 0.503.

As to `COC(=O)C1=C(c2cc3ccccc3o2)C[C@@H]2CC[C@H]1N2C(=O)NC1CCCCC1`, the B-score is -0.718. `O=C(COc1ccc2ccccc2c1)N1CCN(Cc2ccncc2)CC1`: the B-score was -1.8 (active).

`CC(C)c1ccc(OCC(=O)N2CCN(C)CC2)c(Br)c1`: the B-score was -0.237. In the case of `COC(=O)C1=C(c2ccccc2)C[C@@H]2CC[C@H]1N2C(=O)N1CCCCC1`, the B-score is -0.0906.

Values taken from PubChem BioAssay AID449768 (Vanderbilt High Throughput Screening Facility, 2010).
